EBV LMP1 NFkB: Epstein-Barr LMP1 NF-kappaB reporter inhibition; LMP1-induced NF-kappaB luciferase reporter cells, luminescence; inhibition, % at 12.5 µM; actives 0.69% (n = 350,000); AID 504558; in the data active = inhibition above about 41%; inconclusive = no clear call, values can overlap the other calls;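 also: 0% = neutral control wells and 100% = reference inhibitor control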
Shn3 3UTR inh: Schnurri-3 reporter inhibition in Clone20 osteoblasts; Clone20 osteoblast Shn3 3'UTR firefly luciferase, 24 h; inhibition, % at 12.5 µM; actives 0.52% (n = 360,000); AID 588674;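 active = mean inhibition of at least 75% with every replicate also reaching 75%; inconclusive = mean inhibition at least 75% but some replicate below; inactive = mean inhibition below 75%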;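 also: 0% = median of neutral control wells and 100% = pilot-screen positive control compound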
PAX8 inh HTS: PAX8 transcriptional activity inhibition; RMG-I TPO-luciferase reporter, SteadyGlo, 24 h; inhibition, % at 12.6 µM; actives 1.2% (n = 360,000); AID 652154;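 active = mean replicate inhibition at least 60% with every replicate also reaching 60%; inconclusive = only one of the two criteria is met; inactive = mean below 60% and not all replicates reaching 60%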;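 also: luciferase light reporting Pax8 driven TPO promoter activity; plate controls were median of neutral control wells for no effect and mitoxantrone controls for full effect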
LGR2 antag: inhibitors of bursicon-induced Drosophila LGR2 receptor cAMP signaling; HEK293 LGR2, CRE-luciferase, bursicon-stimulated, 4 h; inhibition, % at 9.99 µM; actives 0.35% (n = 380,000); AID 720647;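 active = drop in luminescence signal, shown as inhibition above about 50% in the replicate tests, limit read from the data, passing the limit was not always enough; inconclusive = probably only some replicates passing the limit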;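 also: agonist challenge used bursicon conditioned medium at about half maximal strength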
TRPM1 prom inh: MITF TRPM1 promoter inhibition in SK-MEL-5 cells | SK-MEL-5 TRPM1 promoter luciferase, 24 h | inhibition, % at 12.5 µM | actives 0.83% (n = 330,000);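 active = mean inhibition across replicates of 60% or more, whatever share of single replicates reaches that level; inconclusive = some that reach 60%, reason not given; inactive = mean inhibition across replicates below 60%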
EWS-Fli block: EWS/Fli transcriptional activity inhibition; AID 651661; inhibition, % at 12.6 µM; A673 NR0B1-luciferase reporter, viability-normalised; actives 0.67% (n = 350,000);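 active = mean inhibition of at least 50% after viability correction, with every replicate also passing that limit; inconclusive = mean reaches 50% but only one of two replicates passes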;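 also: firefly luciferase signal divided by Alamar Blue viability fluorescence both relative to DMSO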
An asterisk follows results filed as active; u = inconclusive; x = not tested or not shown. This is a sample that favours compounds with a hit; in the whole collection about 2.2% have one here.

SMILES	EBV LMP1 NFkB	Shn3 3UTR inh	PAX8 inh HTS	LGR2 antag	TRPM1 prom inh	EWS-Fli block
COc1cccc(-c2ccc([C@H]3[C@@H](CO)N4C(=O)CN(C(=O)C5CCOCC5)C[C@@H]34)cc2)c1	x	x	-13	-2	x	0
C=C(CN(C)C)C(=O)c1ccc(C)cc1C	-8	97*	85*	6	109*	73*
N=C(N)c1ccc(OCCCCCOc2ccc(C(=N)N)cc2)cc1	6	68	83*	1	9	6
CCOc1ccc(N(C(C)C(=O)N2CCCCCC2)S(C)(=O)=O)cc1 (stereo unspecified)	71*	3	1	6	17	5
CO[C@@H]1CN(C)C(=O)c2cc(NS(=O)(=O)c3ccc(C)cc3)ccc2OC[C@H](C)N(C)C[C@H]1C	x	x	x	-6	x	0
CC1(C)N=C(N)N=C(N)N1CCCCc1ccccc1	22	58	73*	-10	41	46
O=C(NNC(=O)c1cccc2ccccc12)c1cccc(F)c1	2	-1	87*	-20	-5	-10
Cc1cc2ncn(-c3ncccc3[N+](=O)[O-])c2cc1C	4	8	13	-14	-2	58*
CCSc1ccccc1C(=O)n1nnc2ccccc21	-1	73	x	21	69*	8
C/C=C/c1ccc2c(c1)O[C@H](CN(C)Cc1ccncc1)[C@@H](C)CN([C@@H](C)CO)S2(=O)=O	x	x	x	1	x	11
Cc1c(C(=O)OCC(C)C)[nH]c2c1C(=O)CC(c1cccs1)C2 (stereo unspecified)	-8	61	53	x	35	x
CCCN(C)C[C@@H]1Oc2cc(C#Cc3cccc(OC)c3)ccc2S(=O)(=O)N([C@@H](C)CO)C[C@@H]1C	x	x	-5	13	x	8
C[C@@H]1CN([C@H](C)CO)C(=O)c2cc(NC(=O)Nc3ccc(F)cc3)ccc2O[C@@H]1CN(C)Cc1ccc(-c2ccccc2)cc1	x	x	x	5	x	64*
Cc1sc2ncnc(NC3CCN(Cc4ccccc4)CC3)c2c1C	-7	88*	23	8	-1	17
CN1C(=O)c2cc(NC(=O)c3ccc(C(F)(F)F)cc3)ccc2OC[C@@H]2O[C@H](CC(=O)NC3Cc4ccccc4C3)CC[C@H]21	x	x	45	2	x	14
O=S(=O)(c1ccccc1)N1CCN(c2cc(-c3ccccc3)nc3ncnn23)CC1	43*	84*	x	x	49	x
C=CCC[C@@H](Cc1ccc(F)cc1)C(=O)OC[C@H](Cc1c[nH]c2ccccc12)NC(=O)[C@@H](CC=C)CC(=O)N[C@@H](CO)Cc1ccccc1	4	55	56	-8	23	4
N#C[C@H]1[C@@H](c2ccc(C#Cc3cccc(F)c3)cc2)[C@@H](CO)N1C(=O)C1CCC1	x	x	x	3	x	-2
O=C(/C=C/c1cccnc1)c1ccc(NC(=O)c2cccc(Br)c2)cc1	-2	-1	x	x	-4	x
COc1ccc(S(=O)(=O)Nc2ccc3c(c2)C(=O)N([C@@H](C)CO)C[C@@H](C)[C@H](CN(C)S(=O)(=O)c2ccc(Cl)cc2)OCCCC[C@H](C)O3)cc1	x	x	29	12	x	10
C[C@@H]1CCCCO[C@H](CN(C)S(=O)(=O)c2ccccc2)[C@H](C)CN([C@@H](C)CO)C(=O)c2cc(NC(=O)NC3CCCCC3)ccc2O1	x	x	33	4	x	5
Cc1nnc(N/N=C/c2cc(C)n(-c3ccc(F)cc3)c2C)n1N	-3	-4	120*	x	-10	-8
C[C@H]1CN([C@@H](C)CO)C(=O)c2cc(NS(C)(=O)=O)ccc2O[C@@H]1CN(C)S(=O)(=O)c1ccccc1	x	x	x	0	x	-2
O=C(NCC[C@@H]1CC[C@H](NC(=O)c2ccc3c(c2)OCO3)[C@@H](CO)O1)Nc1cc(F)ccc1F	x	x	11	-1	x	-5
O=C(NCc1cccs1)c1nc2c(nnn2Cc2ccccc2Cl)c(=O)[nH]1	76*	7	x	x	76*	x
CC(=O)N1c2ccccc2Oc2cc3ccccc3cc21	-24	-73	-57	-49	-34	x
CCCCc1ccc(NC(=S)NCC2CCCO2)cc1 (stereo unspecified)	3	6	-13	-5	5	-12

Screening results from PubChem BioAssay.
